Results reported in PubChem BioAssay (NCATS).
Inconclusive results are not listed. Calls of active or inactive are those of the source. Unless noted, calls follow the shape of the dose curve; as a rule, active = well fitted curve in the direction sought with a large enough effect; inconclusive = small, poorly fitted or top-dose-only effect, or another doubt; inactive = no such curve, though single readings can be large; an effect the other way counts as inactive or inconclusive.

Tests used:
[1] = molecular target: DNA repair nuclease/redox regulator APEX1 (Homo sapiens) (UniProt P27695); experiment: qHTS Validation Assay for Inhibitors of the Human Apurinic/apyrimidinic Endonuclease 1 (APE1) (AID 1705;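 also: TAMRA fluorescence gain over two minutes as APE1 cuts a quenched THF abasic duplex; % is scaled to controls: 0 for no effect and ±100 for the full control effect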)
Procedure, shortened: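 qHTS, 1536-well. APE1 + cpd 15 min RT → 50 nM TAMRA/BHQ-2 THF-abasic dsDNA substrate → kinetic fluorescence, 3 reads/60 s; delta(read3−read1) = reaction progress. No-enzyme buffer = negative control.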

[2] = Counterscreen for APE1 Inhibitors: Fluorescent Dye Displacement Validation Assay (AID 1707);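 also: plate controls were ThO with dsDNA and no compound for no effect and ThO without dsDNA for full effect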
Procedure, shortened: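 Reaction mixture of 250 nM Thiazole Orange and 50 nM double-stranded abasic-site DNA was dispensed, compounds were pin-transferred, and fluorescence was read at endpoint (480 nm ex, 540 nm em). Reduced fluorescence indicated dye displacement by DNA binding.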

[3] = qHTS for differential inhibitors of proliferation of Plasmodium falciparum line 7G8 (AID 1815);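 also: parasite growth measured after three days of incubation; plate controls were vehicle wells for no effect and reference inhibitor wells for full effect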
[4] = qHTS for differential inhibitors of proliferation of Plasmodium falciparum line GB4 (AID 1816); conditions: Potency: Plasmodium falciparum GB4 proliferation inhibition;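 also: parasite growth measured after 72 h incubation; 0% = vehicle DMSO and -100% = reference inhibitor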
[5] = qHTS for differential inhibitors of proliferation of Plasmodium falciparum line 3D7 (AID 1876);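 also: parasite growth measured after three days of culture; 0% = vehicle wells and -100% = reference inhibitor wells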
[6] = qHTS for differential inhibitors of proliferation of Plasmodium falciparum line D10 (AID 1877);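 also: parasites grown with compound for 72 h before DNA staining; plate controls were vehicle wells for no effect and reference inhibitor wells for full effect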
[7] = qHTS for differential inhibitors of proliferation of Plasmodium falciparum line Dd2 (AID 1882); conditions: Potency: Plasmodium falciparum Dd2 proliferation inhibition;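 also: plate controls were DMSO vehicle for no effect and 0.29 µM artemisinin for full effect; nearly all actives have a fitted effect of over 65% in size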
Procedure, shortened: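 SYBR Green DNA fluorescence (ex 485, em 535 nm) after overnight lysis quantifies parasite growth; compound exposure lasted 72 h at 37 C on infected red cells at 2.5% hematocrit, 0.3% parasitemia (final). Artemisinin 0.29 uM and vehicle wells define normalization.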

[8] = qHTS for differential inhibitors of proliferation of Plasmodium falciparum line W2 (AID 1883); conditions: Potency: Plasmodium falciparum W2 proliferation inhibition;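 also: parasites grown with compound for 72 h before lysis and staining; 0% = vehicle wells and -100% = control inhibitor wells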
[9] = qHTS for differential inhibitors of proliferation of Plasmodium falciparum line HB3 (AID 1886); conditions: Potency: Plasmodium falciparum HB3 proliferation inhibition;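 also: parasites grown with compound for 72 h before SYBR Green readout; plate controls were vehicle for no effect and reference inhibitor for full effect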
[10] = molecular target: Ferritin light chain (Equus caballus) (UniProt P02791); experiment: qHTS Validation Assay for Identification of Novel General Anesthetics (AID 2323); also: % is scaled to controls: 0 for no effect and ±100 for the full control effect
Procedure, shortened: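 Fluorescence at 535 nm (excitation 380 nm) reported loss of 1-AMA binding to horse-spleen apoferritin (10 uM) in PBS with 50% saturated 1-aminoanthracene, after 10 min room-temperature incubation with compound; values from Hill fits of normalized response.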

[11] = molecular target: ATP-dependent DNA helicase Q1 (Homo sapiens) (UniProt P46063); experiment: qHTS Validation Assay for Inhibitors of RecQ-Like Dna Helicase 1 (RECQ1) (AID 2353);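 also: plate controls were DMSO vehicle for no effect and enzyme-free control for full effect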
Procedure, shortened: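 RECQ1T1 50 nM; forked duplex (20 bp + 30-nt ss tails) 200 nM, ATP 2 mM final; pH 8.0, 2 mM MgCl2, 2.5 ug/ml poly(dI-dC); 15 min compound preincubation; discontinuous kinetic read over 2 h at RT.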

[12] = Validation screen for inhibitors of Lassa infection (AID 463096; calls by dose curve; also: % is scaled to controls: 0 for no effect and ±100 for the full control effect)
[13] = Validation screen for small molecules that induce DNA re-replication in MCF 10A normal breast cells (AID 463097); also: 0% is about no effect; nearly all actives have a fitted effect of over 60% in size
Procedure, shortened: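 Image-based qHTS: normal breast cells are incubated with compound for 48 hr, stained with Hoechst, and scanned for total nuclear fluorescence. Compounds raising the fraction of nuclei with elevated DNA content count as re-replication inducers.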

[14] = Quantitative high throughput screen for delayed death inhibitors of the malarial parasite plastid, 96 hour incubation (AID 488745); also: % is scaled to controls: 0 for no effect and ±100 for the full control effect; nearly all actives have a fitted effect of over 70% in size
Procedure, shortened: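 Decreased firefly luciferase luminescence indicates inhibited growth of reporter-integrated P. falciparum after two generations (96 h, 37 C, 5% CO2). Infected erythrocytes at 0.1% parasitemia, 2% hematocrit, in Albumax-supplemented RPMI 1640.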

[15] = molecular target: M-phase phosphoprotein 8 (Homo sapiens) (UniProt Q99549); experiment: qHTS Validation Assay for Inhibitors for MPP8 Chromodomain Interactions with Methylated Histone Tails (AID 488949);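 also: 50 nM MPP8 with 50 nM peptide preformed then compounds added for 30 min; AlphaScreen signal from MPP8 chromodomain bound to biotinylated H3K9me3 peptide; top concentration of the series differs between compounds; % is scaled to controls: 0 for no effect and ±100 for the full control effect; nearly all actives have a fitted effect of over 55% in size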
Procedure, shortened: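 50 nM MPP8 + 50 nM b-H3K9me3 peptide, PBS pH 7.4/0.01% Tween-20, 30 min RT; + cpd 30 min RT; + AlphaScreen donor/Ni-chelate acceptor beads 10 ug/mL final, 30 min dark; luminescence read.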

[16] = molecular target: Transient receptor potential cation channel subfamily V member 1 (Homo sapiens) (UniProt Q8NER1); experiment: HTS Assay for Compounds that Act as Enhancers of the Vanilloid Receptor 1 (AID 488979); also: 0% is about no effect
Procedure, shortened: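 TRPV1 cells loaded with Fluo-8 calcium dye; compound added and Ca2+ signal (ex 480/em 520 nm) followed 3 min, then capsaicin at EC20 added and read 2 more min to detect enhancement.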

[17] = molecular target: Thyrotropin receptor (Homo sapiens) (UniProt P16473); experiment: qHTS Assay for Antagonists of the Thyroid Stimulating Hormone Receptor (AID 488980); also: 0% is about no effect
Procedure, shortened: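 Readout is cAMP by HTRF competition between cellular cAMP and cAMP-d2 for a cryptate-labelled antibody. Antagonism was assessed in TSHR-transfected HEK293 cells stimulated with 4 nM TSH (EC80, final) in the presence of RO 20-1724.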

[18] = molecular target: ATP-dependent 6-phosphofructokinase (Trypanosoma brucei brucei) (UniProt O15648); experiment: qHTS Assay to Find Inhibitors of T. brucei phosphofructokinase: hit validation (AID 492961);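 also: luminescence reports ADP formed as PFK phosphorylates fructose-6-phosphate with ATP; % is scaled to controls: 0 for no effect and ±100 for the full control effect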
Procedure, shortened: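 Compounds titrated; %activity normalized to 0x and 1x enzyme controls, curve-fitted. Readout: ADP-Glo luminescence after 45 min room-temperature reaction of 1.25 nM PFK, 0.1 mM ATP, 0.5 mM F6P, pH 8.0.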

[19] = molecular target: Thyrotropin-releasing hormone receptor (Homo sapiens) (UniProt P34981); experiment: qHTS for Small Molecule Agonists and Allosteric Enhancers of Human TRH Receptor: Validation Screen for Agonists (AID 493127;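 active = calcium activation more than 3 SD above the typical response in the agonist read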;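 also: intracellular calcium rise by fluo-8 fluorescence before TRH EC20 addition; 0% is about no effect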); conditions: TRH receptor agonist cell assay; at 2 µM; active compounds read high
Procedure, shortened: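 Compound-evoked intracellular calcium release in fluo-8-loaded TRHR cells, read kinetically on FDSS (Ex 480/Em 530, 1 s/cycle) after 23 nL pintool transfer. Agonist phase preceded 10 nM TRH EC20 addition.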

[20] = molecular target: Galactokinase (Homo sapiens) (UniProt P51570); experiment: qHTS Validation Assay for Inhibitors of Human Galactokinase (GALK) (AID 493189); also: 0% is about no effect
Procedure, shortened: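 5 nM GALK / 100 uM galactose / 35 uM ATP, 20 mM HEPES pH8.0, 5 mM MgCl2, 60 mM NaCl, 1 mM DTT, 0.01% BSA (final). RT 1 h; Kinase-Glo Plus luminescence.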

[21] = Validation screen for small molecules that induce DNA re-replication in SW480 colon adenocarcinoma cells (AID 504364); also: 0% is about no effect
Procedure, shortened: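 Image-based DNA content read-out: Hoechst stain 40 min, total nuclear fluorescence intensity (ex 405 nm, em 500-530 nm) after 48 h compound exposure of 250 SW480 cells/well at 37 C, 5% CO2, versus DMSO vehicle.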

[22] = molecular target: Ubiquitin carboxyl-terminal hydrolase 1 (Homo sapiens) (UniProt O94782); experiment: Inhibitors of USP1/UAF1: Pilot qHTS (AID 504865);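 also: rhodamine fluorescence freed from ubiquitin-rhodamine substrate followed over time; top concentration of the series differs between compounds; % is scaled to controls: 0 for no effect and ±100 for the full control effect; nearly all actives have a fitted effect of over 35% in size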
Procedure, shortened: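 In 50mM HEPES pH 7.8 containing 0.5mM EDTA, 1mM TCEP, 0.1 mg/ml BSA and 0.01% Tween-20, 1nM USP1/UAF1 is exposed to compound for 15 min, then Ub-Rho (150nM final) is added and fluorescence is read over time.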

[23] = molecular target: Luciferin 4-monooxygenase (Photinus pyralis) (UniProt P08659); experiment: Biochemical firefly luciferase enzyme assay for NPC (AID 624030);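 also: purified P. pyralis luciferase at 10 nM with luciferin and ATP substrate; 0% = DMSO and -100% = full luciferase inhibition by PTC124 control; nearly all actives have a fitted effect of over 70% in size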
Procedure, shortened: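 Purified P. pyralis luciferase at 10 nM in 50 mM Tris Acetate (final), luminescence read within 5 minutes of enzyme addition to compounds. Activity normalised to PTC124 versus DMSO; concentration-response curves classed by r2, magnitude and activity.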

[24] = S16 Schwann cell viability assay (CellTiter-Glo assay) (AID 624031);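 also: cellular ATP luminescence as a viability measure; plate controls were DMSO-treated cells for no effect and cell-free wells for full effect; nearly all actives have a fitted effect of over 70% in size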
Procedure, shortened: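 Native S16 rat Schwann cells in DMEM/10% FBS without phenol red were incubated overnight, then exposed to compounds for 24 h at 37 °C/5% CO2. Viability was read as ATP luminescence (CellTiter-Glo), normalized to no-cell wells and DMSO (0%).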

[25] = S16 Schwann cell PMP22 intronic element firefly luciferase assay (AID 624032);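 also: plate controls were DMSO for no effect and PTC124 positive control mean for full effect; nearly all actives have a fitted effect of over 30% in size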
Procedure, shortened: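 Rat S16 Schwann cells stably carrying firefly luciferase driven by a PMP22 intronic element, in 10% FBS, treated 24 h at 37 C. ONE-Glo luminescence normalized to PTC124 control and DMSO (0%); curves classed by r2, magnitude and activity.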

[26] = S16 Schwann cell PMP22 intronic element beta-lactamase assay (AID 624044; calls by dose curve;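 also: 0% = DMSO and -100% = potassium clavulanate positive control; nearly all actives have a fitted effect of over 15% in size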); conditions: S16 rat Schwann cells, PMP22 element beta-lactamase FRET, 24 h; ratio activity, negative = inhibition: at 38.3 µM (top of the series) unless noted
Procedure, shortened: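 Beta-lactamase reporter under a PMP22 intronic regulatory element in stable S16 rat Schwann cells; 24 h compound exposure. 460 nm blue signal normalized between DMSO (0%) and potassium clavulanate, with 535 nm FRET tracking viability; curves classed by r2 and response.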

[27] = qHTS profiling for inhibitors of Plasmodium falciparum proliferation (AID 504749);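 also: 0% = DMSO vehicle and full inhibition = artemisinin control; nearly all actives have a fitted effect of over 60% in size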; conditions: P. falciparum in erythrocytes, SYBR Green DNA, 72 h, at 28.7 µM (top of the series)
Procedure, shortened: (§1)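 Each compound contacts P. falciparum-infected red blood cells for 72 h at 37 C; lysis buffer (Tris, EDTA, saponin, Triton X, SYBR Green I) is added and fluorescence measured next morning; values normalized to controls.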

[28] = test system: 3D7; experiment: as above; conditions: P. falciparum in erythrocytes, SYBR Green DNA, 72 h; series mostly up to 28.7 µM
Procedure, shortened: as §1

[29] = test system: 7G8; experiment: as above; conditions: P. falciparum in erythrocytes, SYBR Green DNA, 72 h; series mostly up to 12.8 µM
Procedure, shortened: as §1

[30] = test system: AA1029; experiment: as above; conditions: P. falciparum in erythrocytes, SYBR Green DNA, 72 h; series mostly up to 28.7 µM
Procedure, shortened: as §1

[31] = test system: AS120; experiment: as above; conditions: P. falciparum in erythrocytes, SYBR Green DNA, 72 h; series mostly up to 28.7 µM
Procedure, shortened: as §1

[32] = test system: ATS189; experiment: as above; conditions: P. falciparum in erythrocytes, SYBR Green DNA, 72 h; series mostly up to 28.7 µM
Procedure, shortened: as §1

[33] = test system: ATS95; experiment: as above; conditions: P. falciparum in erythrocytes, SYBR Green DNA, 72 h; series mostly up to 28.7 µM
Procedure, shortened: as §1

[34] = test system: C2A; experiment: as above; conditions: P. falciparum in erythrocytes, SYBR Green DNA, 72 h; series mostly up to 28.7 µM
Procedure, shortened: as §1

[35] = test system: CP185; experiment: as above; conditions: P. falciparum in erythrocytes, SYBR Green DNA, 72 h; series mostly up to 28.7 µM
Procedure, shortened: as §1

[36] = test system: CP191; experiment: as above; conditions: P. falciparum in erythrocytes, SYBR Green DNA, 72 h; series mostly up to 28.7 µM
Procedure, shortened: as §1

[37] = test system: CP192; experiment: as above; conditions: P. falciparum in erythrocytes, SYBR Green DNA, 72 h; series mostly up to 28.7 µM
Procedure, shortened: as §1

[38] = test system: CP194; experiment: as above; conditions: P. falciparum in erythrocytes, SYBR Green DNA, 72 h; series mostly up to 28.7 µM
Procedure, shortened: as §1

[39] = test system: CP201; experiment: as above; conditions: P. falciparum in erythrocytes, SYBR Green DNA, 72 h; series mostly up to 28.7 µM
Procedure, shortened: as §1

[40] = test system: CP203; experiment: as above; conditions: P. falciparum in erythrocytes, SYBR Green DNA, 72 h; series mostly up to 28.7 µM
Procedure, shortened: as §1

[41] = test system: CP211; experiment: as above; conditions: P. falciparum in erythrocytes, SYBR Green DNA, 72 h; series mostly up to 28.7 µM
Procedure, shortened: as §1

Thyrotropin receptor (Homo sapiens), sequence (P16473 whole entry, looked up): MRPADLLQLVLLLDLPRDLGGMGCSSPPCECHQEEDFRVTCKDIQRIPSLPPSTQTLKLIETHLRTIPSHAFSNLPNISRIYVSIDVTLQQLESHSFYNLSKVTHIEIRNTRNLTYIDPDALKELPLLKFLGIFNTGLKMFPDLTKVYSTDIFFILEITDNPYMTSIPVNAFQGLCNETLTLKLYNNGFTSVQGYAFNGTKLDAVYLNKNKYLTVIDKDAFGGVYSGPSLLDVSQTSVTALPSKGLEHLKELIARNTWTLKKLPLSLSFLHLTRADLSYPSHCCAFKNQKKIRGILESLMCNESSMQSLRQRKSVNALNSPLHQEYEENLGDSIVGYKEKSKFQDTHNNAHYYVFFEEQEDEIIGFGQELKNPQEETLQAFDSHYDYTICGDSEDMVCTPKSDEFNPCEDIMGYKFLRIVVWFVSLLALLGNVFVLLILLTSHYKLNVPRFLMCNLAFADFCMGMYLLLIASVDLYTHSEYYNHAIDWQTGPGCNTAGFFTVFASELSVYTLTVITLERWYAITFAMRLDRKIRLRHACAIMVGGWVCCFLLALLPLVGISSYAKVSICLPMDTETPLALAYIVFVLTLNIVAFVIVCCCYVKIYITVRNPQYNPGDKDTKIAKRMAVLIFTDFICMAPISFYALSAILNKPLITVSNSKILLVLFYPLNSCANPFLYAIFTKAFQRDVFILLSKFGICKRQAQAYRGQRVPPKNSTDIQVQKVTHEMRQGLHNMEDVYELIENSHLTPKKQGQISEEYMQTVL
Thyrotropin-releasing hormone receptor (Homo sapiens), sequence (P34981 whole entry, looked up): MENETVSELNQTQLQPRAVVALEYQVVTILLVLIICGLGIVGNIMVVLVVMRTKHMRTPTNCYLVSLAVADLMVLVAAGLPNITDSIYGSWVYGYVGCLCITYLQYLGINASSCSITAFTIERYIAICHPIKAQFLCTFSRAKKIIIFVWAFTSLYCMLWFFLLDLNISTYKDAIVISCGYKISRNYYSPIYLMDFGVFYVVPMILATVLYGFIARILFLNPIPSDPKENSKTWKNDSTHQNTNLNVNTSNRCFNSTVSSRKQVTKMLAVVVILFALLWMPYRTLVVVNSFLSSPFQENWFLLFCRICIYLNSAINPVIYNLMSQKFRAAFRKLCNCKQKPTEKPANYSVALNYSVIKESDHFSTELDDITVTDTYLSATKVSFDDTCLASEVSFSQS
ATP-dependent 6-phosphofructokinase (Trypanosoma brucei brucei), sequence (O15648 whole entry, looked up): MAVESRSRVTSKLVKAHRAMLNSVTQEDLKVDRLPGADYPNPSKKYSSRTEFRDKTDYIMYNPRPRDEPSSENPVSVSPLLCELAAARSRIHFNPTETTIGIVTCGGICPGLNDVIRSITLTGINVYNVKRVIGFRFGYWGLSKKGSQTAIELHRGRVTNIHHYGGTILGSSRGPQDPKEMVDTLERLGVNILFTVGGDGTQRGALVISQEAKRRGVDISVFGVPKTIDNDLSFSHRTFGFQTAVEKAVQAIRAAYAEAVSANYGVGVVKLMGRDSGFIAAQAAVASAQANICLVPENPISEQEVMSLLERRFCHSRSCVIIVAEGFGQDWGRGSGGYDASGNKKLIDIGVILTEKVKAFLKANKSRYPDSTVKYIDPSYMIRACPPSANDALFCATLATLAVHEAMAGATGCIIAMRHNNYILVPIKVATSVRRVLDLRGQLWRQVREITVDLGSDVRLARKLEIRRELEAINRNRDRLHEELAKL
DNA repair nuclease/redox regulator APEX1 (Homo sapiens), sequence (P27695 whole entry, looked up): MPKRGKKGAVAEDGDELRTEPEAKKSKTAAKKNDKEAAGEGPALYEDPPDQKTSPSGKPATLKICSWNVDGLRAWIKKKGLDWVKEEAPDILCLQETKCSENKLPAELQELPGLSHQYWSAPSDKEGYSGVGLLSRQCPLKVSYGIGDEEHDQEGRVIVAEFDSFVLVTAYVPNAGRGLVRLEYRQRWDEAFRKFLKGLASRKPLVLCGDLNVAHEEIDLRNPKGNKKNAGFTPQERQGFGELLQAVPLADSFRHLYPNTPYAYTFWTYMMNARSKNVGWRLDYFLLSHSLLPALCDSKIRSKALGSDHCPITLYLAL
Galactokinase (Homo sapiens), sequence (P51570 whole entry, looked up): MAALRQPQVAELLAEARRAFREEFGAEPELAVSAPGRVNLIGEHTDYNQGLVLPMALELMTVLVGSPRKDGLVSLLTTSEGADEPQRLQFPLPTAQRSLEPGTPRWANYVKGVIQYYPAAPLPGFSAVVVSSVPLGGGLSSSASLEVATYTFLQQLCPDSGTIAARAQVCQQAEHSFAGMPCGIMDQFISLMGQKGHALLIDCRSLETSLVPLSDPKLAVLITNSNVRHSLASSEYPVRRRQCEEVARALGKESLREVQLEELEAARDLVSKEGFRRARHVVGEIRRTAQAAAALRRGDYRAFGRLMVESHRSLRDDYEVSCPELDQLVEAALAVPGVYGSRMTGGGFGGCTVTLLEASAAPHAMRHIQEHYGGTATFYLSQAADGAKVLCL
ATP-dependent DNA helicase Q1 (Homo sapiens), sequence (P46063 whole entry, looked up): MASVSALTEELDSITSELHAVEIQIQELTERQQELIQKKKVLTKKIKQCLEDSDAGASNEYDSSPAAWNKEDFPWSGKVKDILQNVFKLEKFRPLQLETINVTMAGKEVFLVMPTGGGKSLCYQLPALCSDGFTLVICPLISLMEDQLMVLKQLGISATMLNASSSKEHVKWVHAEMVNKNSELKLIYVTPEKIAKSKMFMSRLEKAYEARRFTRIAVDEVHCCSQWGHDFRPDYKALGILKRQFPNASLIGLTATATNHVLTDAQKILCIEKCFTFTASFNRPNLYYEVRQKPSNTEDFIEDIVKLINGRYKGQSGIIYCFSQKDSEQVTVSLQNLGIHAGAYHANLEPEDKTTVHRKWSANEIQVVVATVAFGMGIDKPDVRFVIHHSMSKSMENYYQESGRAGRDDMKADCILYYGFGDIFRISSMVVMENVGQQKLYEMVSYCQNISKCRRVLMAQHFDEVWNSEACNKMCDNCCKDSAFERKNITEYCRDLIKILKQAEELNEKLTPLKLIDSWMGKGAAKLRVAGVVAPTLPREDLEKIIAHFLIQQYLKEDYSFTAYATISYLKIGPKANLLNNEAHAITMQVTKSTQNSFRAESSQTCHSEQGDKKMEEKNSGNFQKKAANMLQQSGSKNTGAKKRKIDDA
M-phase phosphoprotein 8 (Homo sapiens), sequence (Q99549 whole entry, looked up): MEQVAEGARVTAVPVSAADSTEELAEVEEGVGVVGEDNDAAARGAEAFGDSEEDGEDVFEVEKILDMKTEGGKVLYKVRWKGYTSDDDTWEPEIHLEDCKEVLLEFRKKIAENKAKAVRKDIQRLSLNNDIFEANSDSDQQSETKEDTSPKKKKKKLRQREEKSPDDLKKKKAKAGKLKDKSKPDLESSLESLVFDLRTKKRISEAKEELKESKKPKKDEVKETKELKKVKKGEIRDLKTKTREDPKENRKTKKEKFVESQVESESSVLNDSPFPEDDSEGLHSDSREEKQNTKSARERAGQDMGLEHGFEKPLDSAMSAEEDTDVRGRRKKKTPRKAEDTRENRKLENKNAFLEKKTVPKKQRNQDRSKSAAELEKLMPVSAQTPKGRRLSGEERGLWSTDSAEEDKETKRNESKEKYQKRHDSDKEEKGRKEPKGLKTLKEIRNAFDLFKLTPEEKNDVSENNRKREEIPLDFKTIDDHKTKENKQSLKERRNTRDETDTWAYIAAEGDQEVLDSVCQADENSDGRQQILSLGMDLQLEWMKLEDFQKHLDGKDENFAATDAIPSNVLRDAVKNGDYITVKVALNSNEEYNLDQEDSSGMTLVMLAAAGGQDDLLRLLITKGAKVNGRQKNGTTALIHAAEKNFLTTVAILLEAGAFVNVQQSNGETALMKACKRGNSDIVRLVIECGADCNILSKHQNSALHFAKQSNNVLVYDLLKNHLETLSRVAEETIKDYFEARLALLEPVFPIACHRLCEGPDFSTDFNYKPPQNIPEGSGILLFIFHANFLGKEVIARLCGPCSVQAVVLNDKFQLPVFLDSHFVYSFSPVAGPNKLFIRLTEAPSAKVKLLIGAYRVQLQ
Ferritin light chain (Equus caballus), sequence (P02791 2-175 limits assumed): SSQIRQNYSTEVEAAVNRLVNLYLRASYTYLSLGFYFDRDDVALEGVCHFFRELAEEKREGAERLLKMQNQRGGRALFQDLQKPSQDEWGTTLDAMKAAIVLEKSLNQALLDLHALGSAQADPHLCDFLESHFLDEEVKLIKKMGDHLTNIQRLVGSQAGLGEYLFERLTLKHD
Luciferin 4-monooxygenase (Photinus pyralis), sequence (P08659 whole entry, looked up): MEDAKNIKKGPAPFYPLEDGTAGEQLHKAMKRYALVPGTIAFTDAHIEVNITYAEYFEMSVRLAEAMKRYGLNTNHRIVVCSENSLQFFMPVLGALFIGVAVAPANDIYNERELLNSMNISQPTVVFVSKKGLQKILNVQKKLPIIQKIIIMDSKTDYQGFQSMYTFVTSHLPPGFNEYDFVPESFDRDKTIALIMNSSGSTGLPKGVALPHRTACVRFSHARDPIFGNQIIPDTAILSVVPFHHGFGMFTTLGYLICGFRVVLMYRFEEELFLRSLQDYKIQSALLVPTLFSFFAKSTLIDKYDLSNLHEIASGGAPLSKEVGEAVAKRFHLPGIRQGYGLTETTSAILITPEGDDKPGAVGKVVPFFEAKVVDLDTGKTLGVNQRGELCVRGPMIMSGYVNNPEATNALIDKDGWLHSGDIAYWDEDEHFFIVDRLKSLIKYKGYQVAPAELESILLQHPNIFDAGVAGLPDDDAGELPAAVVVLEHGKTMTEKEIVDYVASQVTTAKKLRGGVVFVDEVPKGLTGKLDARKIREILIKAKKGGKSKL

C[C@]12CC[C@H](OS(=O)(=O)O)CC1=CCC1C2CC[C@]2(C)C(=O)CC[C@@H]12 (some centres not stated)
inactive: Potency [1] | outcome [2] | Potency [3] | Potency [4] | Potency [5] | Potency [6] | Potency [7] | Potency [8] | Potency [9] | Potency [10] | outcome [11] | Potency [12] | Potency [13] | Potency [14] | Potency [15] | outcome [16] | outcome [17] | Potency [18] | activation [19] 0.688% | outcome [20] | outcome [21] | Potency [22] | Potency [23] | Potency [24] | Potency [25] | Potency [26] | activity, negative = inhibition ([27]; parasite line A) -6.88% | activity, negative = inhibition ([27]; parasite line B) 5.59% | Potency [28] | Potency [29] | Potency [30] | Potency [31] | Potency [32] | Potency [33] | Potency [34] | Potency [35] | Potency [36] | Potency [37] | Potency [38] | Potency [39] | Potency [40] | Potency [41]
